# Screening data from PubChem BioAssay.
# Shown are actives, neighbours in structure and some others; about 8.3% of the full set was active somewhere.
# SW480 rerep – inducers of DNA re-replication in SW480 colon cancer cells. SW480 DNA re-replication, Hoechst DNA content imaging, 48 h. Potency, µM (titrated, usually from 46.1 µM), usual class: activators. 340,000 compounds, 1.8% hits. AID 624297; also: nearly all actives have a fitted effect of over 55% in size
#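 Hoechst fluorescence of nuclei (405 nm excitation, 500-530 nm emission) measured by plate-scanning imager after 48 hr compound exposure at 37 C; re-replication scored as increased number of nuclei with elevated intensity.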
# Giardia killer – kills Giardia lamblia. AID 540267. activity change, % at 7.66 µM, hits read low. Giardia lamblia trophozoite viability. 340,000 compounds, 0.15% hits; in the data active = activity change below about -80%; inconclusive = between about -30% and that limit;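 also: parasites exposed to compound for two days anaerobically before the ATP read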
#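 Luminescence from cellular ATP indicates surviving trophozoites (100 cells/well) following 48 hrs anaerobic compound treatment at 37 deg C; signal develops 15-30 min at room temperature.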
# MCF10A rereplic – DNA re-replication induction in MCF 10a cells; 350,000 compounds, 2.9% hits; Potency, µM (titrated, usually from 46.1 µM), most hits filed as activators; MCF 10A DNA re-replication, Hoechst nuclear intensity, 48 h; AID 624296; also: nearly all actives have a fitted effect of over 50% in size
# Chronic BCR inh – blocks chronic active B-cell receptor signaling. 340,000 compounds, 0.05% hits. Potency, µM (top dose mostly 46.1 µM), hits mostly inhibitors. ABC-DLBCL IkBa-CBG/CBR reporter, luminescence ratio, 4 h; active = well fitted inhibition curve with a large enough effect in the signal ratio, with a control signal flat, not every such curve was filed as active; inconclusive = small, poorly fitted or top-dose-only effect, or effect the other way, or a change in a side signal; the % refers to the signal ratio
#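 Concentration-response series (up to 46 uM) were applied to TMD8 dual-reporter cells for 4 h at 37C with doxycycline. Green/red ratio, after filter-overlap correction, defined %Activity; red signal alone was normalised to basal cells and zero luminescence.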
# VP16 counter – Gal4-VP16 reporter inhibition counter-screen; Drosophila S2 Gal4-VP16 UAS-luciferase, luminescence, 20 h; Potency, µM (titrated, usually from 53.6 µM), hits mostly inhibitors; 310,000 compounds, 3.5% hits;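 also: Gal4-VP16 expression switched on by copper sulfate through the metallothionein promoter; nearly all actives have a fitted effect of over 50% in size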
# RORg inh – inhibitors of mouse ROR gamma transcriptional activity; Drosophila S2 Gal4-RORgamma UAS-luciferase reporter, 20 h; Potency, µM (highest dose often 53.6 µM), most hits filed as inhibitors; 310,000 compounds, 5.4% hits; also: nearly all actives have a fitted effect of over 60% in size
# Target sequence (P51450 whole entry, looked up, the tested form may be a part): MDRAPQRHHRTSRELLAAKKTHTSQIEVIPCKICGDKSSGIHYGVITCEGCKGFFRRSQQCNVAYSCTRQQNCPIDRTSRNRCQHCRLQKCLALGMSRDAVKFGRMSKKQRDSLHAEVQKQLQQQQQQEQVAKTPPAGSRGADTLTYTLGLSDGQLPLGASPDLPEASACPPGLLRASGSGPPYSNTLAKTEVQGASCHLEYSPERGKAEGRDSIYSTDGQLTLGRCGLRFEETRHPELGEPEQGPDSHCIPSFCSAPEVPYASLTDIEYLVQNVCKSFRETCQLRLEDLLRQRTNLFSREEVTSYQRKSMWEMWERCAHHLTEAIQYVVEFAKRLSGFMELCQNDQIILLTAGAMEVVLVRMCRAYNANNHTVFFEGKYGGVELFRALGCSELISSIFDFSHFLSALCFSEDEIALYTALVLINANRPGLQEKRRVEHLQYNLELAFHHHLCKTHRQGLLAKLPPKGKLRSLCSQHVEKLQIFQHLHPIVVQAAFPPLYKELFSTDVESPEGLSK
#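 ROR gamma transcriptional activity was tracked as Gal4-UAS luciferase output in stably transfected Drosophila Schneider cells, with compound added 1 hr before 700 uM copper sulfate induction and a 20 hr ambient-temperature incubation.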
# Hits are given with their value; . = inactive; ? = inconclusive; / = not tested or not shown; ! = not confirmed by another sample; [ ] = dose if it differs, or a comment. Unless noted, calls follow the shape of the dose curve; as a rule, active = well fitted curve in the direction sought with a large enough effect; inconclusive = small, poorly fitted or top-dose-only effect, or another doubt; inactive = no such curve, though single readings can be large; an effect the other way counts as inactive or inconclusive.
SMILES,SW480 rerep,Giardia killer,MCF10A rereplic,Chronic BCR inh,VP16 counter,RORg inh
OCCN(Cc1ccccc1)Cc1ccc(Cl)cc1Cl,.,.,.,?,.,.
COc1cc(CN2CCN(c3cccc(C)c3C)CC2)cc(OC)c1O,.,.,.,.,.,.
C=CCOC(=O)C1=C(C)N=C2SCCC(=O)N2C1/C=C/c1ccccc1 (stereo not drawn),.,.,.,?,.,.
O=C(CN1C(=O)CS/C1=C\c1nc(-c2ccc(Cl)cc2)cs1)Nc1cccnc1Cl,?,.,?,.,.,.
CC(C)OC(=O)C1=C2SCC(=O)N2C(N)=C(C#N)C1,.,.,.,.,.,13µM
CCC(C)(C)C1CCC(NC(=O)N2CCN(c3ccccc3O)CC2)CC1 (stereo not drawn),.,.,.,.,.,?
COc1cc(C(=O)NNC(=S)NC(=O)/C=C/c2ccccc2)cc(OC)c1OC,.,.,.,?,4µM,2.8µM
O=C(Nc1ccc(F)cc1F)N1CCN(CCc2ccccc2)CC1,.,.,.,.,.,.
O=C(CCl)c1cc2c3c(c1)CC(=O)N3CCC2,16µM,.,?,.,3.5µM,2µM
Cc1csc(=O)n1CC(=O)OCC(=O)c1c(N)n(C)c(=O)n(C)c1=O,.,.,.,.,/,/
CCOc1ccc(C(c2c(O)nc(SC)[nH]c2=O)c2c(O)nc(SC)[nH]c2=O)cc1,.,.,.,/,/,/
Cc1cc(NC(=O)CSc2nc(-c3cccs3)cc(C(F)(F)F)n2)no1,.,.,.,?,.,.
CC(=O)Nc1ccc(Sc2ncnc3scc(-c4ccccc4)c23)cc1,.,.,.,?,.,.
Cc1ccc(N(CCCCN2C(=O)c3ccccc3C2=O)C(=O)c2ccc(Cl)s2)cc1,.,.,?,.,.,.
O=c1c2ccc(Cl)cc2nc(-c2cccc(C(F)(F)F)c2)n1O,?,.,?,.,3.55µM,7.08µM
Cn1c(=O)c2c(nc(NCc3ccco3)n2CCc2ccccc2)n(C)c1=O,.,.,.,.,7.94µM,12.6µM
CCc1ccc(-c2cc(C(=O)N/N=C/c3ccco3)[nH]n2)cc1,.,.,?,.,.[10 µM],20µM
CCCN1CNc2c(c(=O)[nH]c(=S)n2CCc2c(C)cccc2C)C1,/,.,/,/,/,/
O=C(O)CNC(=S)N(Cc1ccccc1)Cc1cccs1,.,.,.,.,.,.
COc1cc2c(cc1NC(=O)CN(C)Cc1cccc(OC)c1OC)oc1ccccc12,?,.,7.3µM,?,?,?
COCc1ccc(CN2CCC(n3nccc3NC(=O)CCCc3ccccc3)CC2)o1,.,.,.,.,.,?
COc1ccc(NS(=O)(=O)c2cn(C)nc2C)cc1,.,.,.,?,.,.
CN1C(=O)/C(=C/c2cc3c(cc2Br)OCO3)NC1=S,.,.,.,.,?,4.5µM
CN(C)S(=O)(=O)c1ccc(C(=O)NNC(=O)C23CC4CC(CC(C4)C2)C3)cc1,.,.,.,.,/,/
COc1cccc(C(=O)Nc2nc(-c3ccncc3)cs2)c1,.,.,.,?,.,.
SMILES,SW480 rerep,Giardia killer,MCF10A rereplic,Chronic BCR inh,VP16 counter,RORg inh
CCn1c2ccccc2c2cc(/C=N/n3cn[nH]c3=S)ccc21,3.7µM,.,?,.,7.1µM,1.1µM
COCCn1c(N)c(C(=O)OCc2ccccc2)c2nc3ccccc3nc21,?,.,?,.,14µM,?
CCN(CC)CCOc1ccc(/C(=C(/Cl)c2ccccc2)c2ccccc2)cc1,.,.,4.1µM!,?,?,?
Cc1ccccc1CNC(=O)C1CCN(c2nnc(N3CCCC3=O)s2)CC1,.,.,.,.,.,.
COc1cc(C2NC(=O)NC(c3ccccc3)=C2C(C)=O)c(Cl)cc1OCC(=O)O (stereo not drawn),4.1µM,.,.,.,.,.
C/C(=N\NC(=O)C12CCC(C)(C(=O)O1)C2(C)C)c1ccccc1O (stereo not drawn),3.66µM,.,?,.,1.26µM,0.708µM
Cc1ccc(C(=O)n2c(=S)nc3ccccn32)cc1,/,/,/,?,?,1.58µM
CCCCc1ccc(NC(=S)NCCO)cc1,.,.,.,.,.,?
COC(=O)c1nn(-c2ccc3c(c2)CCN3C(C)=O)cc1O,.,-87,.,.,8.9µM,7.1µM
CCC(C)COC(=O)C(C#N)c1nc2ccccc2nc1N1CCCCC1 (stereo not drawn),.,.,.[0.0737 µM],.,.,5µM
CN(CC(=O)Nc1ccc(F)cc1)C(=O)COC(=O)Cc1c(F)cccc1Cl,.,.,?,.,/,/
COc1ccc2c(c1)C1=C(CC2)C(c2ccc(C)cc2)NC(=S)N1 (stereo not drawn),.,.,?,.,2.8µM,0.71µM
CC(C)(C)c1cc(C(C)(C)C)cc(S(=O)(=O)CCc2ccccn2)c1,.,.,.,.,.,11.2µM
COc1ccc(NC(=O)c2ccc(COc3ccccc3Br)o2)cc1OC,.,.,12µM,?,.,?
c1ccc(-c2oc3ncnc(NCCCn4ccnc4)c3c2-c2ccccc2)cc1,.,.,?,.,?,22µM
COc1ccc(/C=C/c2cc(-c3ccc(C)cc3)o[n+]2C)cc1,?,.,?,?,13µM,?
COc1ccccc1NC(=O)C1CCCN(C(=O)NCc2ccccc2)C1 (stereo not drawn),.,.,.,.,.,.
CCCCC(=O)NC(=S)Nc1ccccc1C(=O)Nc1ccccc1,.,.,.,.,.,.
COc1ccccc1NC(=O)Nc1ccc(C(=O)N2CCCCC2)cc1,.,?,.,?,.,.
CN(Cc1cc([N+](=O)[O-])c2cccnc2c1O)C1CCCCC1,/,/,/,.,?,4µM
O=C1CN(S(=O)(=O)c2ccc(F)cc2)CCN1,.,.,.,.,/,/
CC1(C)CC(=O)C/C(=N\NC(=S)NCc2ccccc2)C1,.,.,.,.,?,14µM
COc1ccc2[nH]cc(S(=O)(=O)c3ccc(F)cc3)c(=O)c2c1,.,.,.,.,?,.
CCCN(C(=O)COC(=O)c1nc2nccc(C)n2n1)C1CCS(=O)(=O)C1 (stereo not drawn),.,.,.,/,/,/
c1ccc(CNc2nc(N3CCN(Cc4ccccc4)CC3)nc3ccccc23)cc1,?,.,7.3µM,?,.,.
